Compound activity: PubChem BioAssay, National Center for Advancing Translational Sciences (NCATS)
Shown are actives, neighbours in structure and some others; about 9.4% of the full set was active somewhere.
NPC1 prom act – qHTS Assay for NPC1 Promoter Activators | Huh7 NPC1 promoter luciferase reporter, 24 h | 320,000 compounds, 2.4% hits | Potency, µM (highest dose often 9.22 µM), hits mostly activators; also: nearly all actives have a fitted effect of over 60% in size
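Huh7 cells stably carrying NPC1 promoter–luciferase, plated in Opti-MEM with 10% FBS for 2 h, were exposed to compound in DMSO for 24 h at 37 °C; luciferase reagent was added for 10 min and luminescence read.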
ELG1 genotoxic – qHTS screen for small molecules that induce genotoxicity in human embryonic kidney (HEK293T) cells expressing luciferase-tagged ELG1; HEK293T ELG1-luciferase reporter, luminescence, 16 h; Potency, µM (highest dose often 46 µM), most hits filed as activators; 330,000 compounds, 1.3% hits; also: nearly all actives have a fitted effect of over 60% in size
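Reporter readout depends on ELG1 protein level, which increases with genetic stress. After 16 hr compound exposure at 37 °C, luciferase activity was quantified using ONE-Glo.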
ELG1 repair inh – qHTS screen for small molecules that inhibit ELG1-dependent DNA repair in human embryonic kidney (HEK293T) cells expressing luciferase-tagged ELG1; AID 504467, 2011; 330,000 compounds, 2.3% hits; Potency, µM (series often up to 46.1 µM), usual class: inhibitors; HEK293T ELG1-luciferase reporter, luminescence, 16 h; DNA damage induced by 5-fluorouridine; also: nearly all actives have a fitted effect of over 55% in size
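DMSO vehicle served as the neutral condition. Each well held 2,000 cells given 5-fluorouridine plus compound; after 16 hr at 37 °C/5% CO2, ONE-Glo was added and luciferase measured 30 min later.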
FLuc counter – qHTS profiling assay for firefly luciferase inhibitor/activator using purifed enzyme and Km concentrations of substrates (counterscreen for miR-21 project); Potency, µM (series often up to 57.5 µM), hits mostly inhibitors; AID 588342, 2011; purified FLuc, Km substrates, luminescence inhibition; 360,000 compounds, 6.9% hits; Luciferin 4-monooxygenase (Photinus pyralis), P08659; also: nearly all actives have a fitted effect of over 55% in size
Target sequence (P08659 whole entry, looked up): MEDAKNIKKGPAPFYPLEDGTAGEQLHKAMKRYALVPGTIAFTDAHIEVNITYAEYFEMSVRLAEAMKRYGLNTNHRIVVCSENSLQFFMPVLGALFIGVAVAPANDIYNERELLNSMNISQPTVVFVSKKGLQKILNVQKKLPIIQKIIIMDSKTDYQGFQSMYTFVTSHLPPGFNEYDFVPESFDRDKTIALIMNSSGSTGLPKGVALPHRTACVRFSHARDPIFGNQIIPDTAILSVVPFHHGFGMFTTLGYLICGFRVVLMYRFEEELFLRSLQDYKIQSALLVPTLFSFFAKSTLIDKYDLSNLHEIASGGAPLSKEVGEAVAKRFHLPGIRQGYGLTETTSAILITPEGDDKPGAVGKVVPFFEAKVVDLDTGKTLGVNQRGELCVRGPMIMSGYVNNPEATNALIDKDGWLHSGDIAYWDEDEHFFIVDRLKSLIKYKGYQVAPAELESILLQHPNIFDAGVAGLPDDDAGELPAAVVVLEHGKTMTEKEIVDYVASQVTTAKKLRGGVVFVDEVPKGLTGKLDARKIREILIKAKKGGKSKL
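Purified P. pyralis luciferase (10nM final) with 10uM D-luciferin and 10uM ATP (Km levels) in 50mM Tris acetate pH 7.5, 10mM Mg acetate, 0.01% Tween-20, 0.05% BSA; qHTS 6-point titration, ~60 µM downward; luminescence read.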
SMN2 splice enh – qHTS Assay for Enhancers of SMN2 Splice Variant Expression | HEK293 SMN2-luciferase splicing reporter, luminescence, 30-36 h | Potency, µM (top dose mostly 46.1 µM), usual class: activators | 210,000 compounds, 2.8% hits; also: nearly all actives have a fitted effect of over 55% in size
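qHTS luciferase splicing reporter: luminescence rises when SMN2 exon 7 is included in transfected HEK293 cells. Compound exposure lasted 30-36 h at 37C, with 4.5 mM final sodium butyrate as control, followed by a ONE-Glo read.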
Rab9 promoter act – qHTS Assay for Rab9 Promoter Activators; Huh7 Rab9 promoter-luciferase reporter, luminescence, 24 h; Potency, µM (highest dose often 9.22 µM), usual class: activators; 320,000 compounds, 2.8% hits; AID 485297, 2010; also: nearly all actives have a fitted effect of over 60% in size
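Measured in stably transfected Huh7 cells bearing a Rab9 promoter–luciferase construct: 24 h compound treatment at 37 °C, followed by luminescence detection.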
Of the large screens only hits and unclear results are named; the others gave an inactive call. Calls follow the shape of the dose curve; as a rule, active = well fitted curve in the direction sought with a large enough effect; inconclusive = small, poorly fitted or top-dose-only effect, or another doubt; inactive = no such curve, though single readings can be large; an effect the other way counts as inactive or inconclusive.

CCOC(=O)c1c(NC(=O)CSc2cn(CCNC(=O)c3ccc(OC)c(OC)c3)c3ccccc23)sc2c1CCC2	none (no result: NPC1 prom act, ELG1 genotoxic, ELG1 repair inh, Rab9 promoter act)
Cc1occc1C(=O)Nc1nnc(-c2cccs2)s1	NPC1 prom act inconclusive, ELG1 genotoxic inconclusive, ELG1 repair inh inconclusive, FLuc counter inconclusive, SMN2 splice enh 3.55µM, Rab9 promoter act 3.16µM
O=C(CSc1ccc2nc(-c3ccccc3)cn2n1)Nc1cccc(F)c1	FLuc counter 7.6µM (no result: NPC1 prom act, ELG1 genotoxic, ELG1 repair inh, SMN2 splice enh, Rab9 promoter act)
CC(/C=N/NC(=O)c1cccnc1)=C\c1ccccc1	NPC1 prom act inconclusive, ELG1 genotoxic inconclusive, ELG1 repair inh inconclusive, FLuc counter 13µM, Rab9 promoter act inconclusive (no result: SMN2 splice enh)
O=C(NNc1nc2cc3c(cc2s1)OCO3)c1ccc(F)cc1	ELG1 repair inh inconclusive, FLuc counter inconclusive
CCCCn1ccnc1C(=O)c1cc(S(=O)(=O)N2CCOCC2)ccc1C	ELG1 repair inh 6.5µM
C/C(N)=C(/C#N)C(=O)CSc1ncnc2ccccc12	none
O=C(O)/C=C/c1cccc(NC(=O)Nc2ccc([N+](=O)[O-])cc2)c1	FLuc counter 7.6µM (no result: SMN2 splice enh)
O=C(/C=C/c1ccc([N+](=O)[O-])s1)N1CCCC1	ELG1 repair inh 15µM
Cc1ccc2sc(-c3ccc(NC(=O)c4cc(-n5cnnc5)ccc4Cl)cc3)nc2c1	NPC1 prom act inconclusive, ELG1 repair inh inconclusive, FLuc counter 6µM, SMN2 splice enh 13µM, Rab9 promoter act inconclusive
CCN1CCN(CCCNC(=O)C2CCCN(c3nc4c(C)cc(C)cc4s3)C2)CC1 (stereo not drawn)	ELG1 genotoxic inconclusive, ELG1 repair inh inconclusive, FLuc counter 17µM (no result: SMN2 splice enh)
Cc1cc(C)c(/C=C/c2onc(C)c2S(=O)(=O)N2CCC(C(=O)N(C)Cc3ccccc3)CC2)c(C)c1	none (no result: NPC1 prom act, ELG1 genotoxic, ELG1 repair inh, SMN2 splice enh, Rab9 promoter act)
CCCOc1ccccc1-c1nc(SCC(=O)c2ccccc2)n[nH]1	none (no result: NPC1 prom act, ELG1 genotoxic, ELG1 repair inh, Rab9 promoter act)
CN(Cc1cccc2ccccc12)Cc1cccc2ccccc12	none (no result: NPC1 prom act, ELG1 genotoxic, ELG1 repair inh, FLuc counter, Rab9 promoter act)
C/C=C/C(=O)C[C@H]1CC[C@@H](C)[C@@H](CCO)O1	none (no result: NPC1 prom act, ELG1 genotoxic, ELG1 repair inh, FLuc counter, Rab9 promoter act)
COc1ccc(C(=O)Nc2nc(CC(=O)NCCc3cccc(OC)c3)cs2)cc1	FLuc counter 13µM (no result: SMN2 splice enh)
Cc1cc(NC(=O)CSc2cn(CCNC(=O)c3ccccc3)c3ccccc23)no1	ELG1 repair inh inconclusive, FLuc counter 19µM
COCCn1c(SCC(=O)Nc2cccc(S(N)(=O)=O)c2)nc2cc(Cl)ccc2c1=O	ELG1 repair inh inconclusive
C/C(N)=C(/C#N)C(=O)CSc1nc2ccccc2c(=O)n1CCCO	none
Cc1ccc(C(=O)NCc2ccc(F)cc2)cc1NC(=O)c1nsc2ccccc12	none (no result: NPC1 prom act, ELG1 genotoxic, ELG1 repair inh, SMN2 splice enh, Rab9 promoter act)
CCN(CC)c1ccc(/C=c2\sc3nc4ccccc4n3c2=O)c(O)c1	ELG1 repair inh inconclusive, FLuc counter inconclusive
O=C1/C(=C\c2ccc3ccccc3c2)CCCc2ccccc21	ELG1 genotoxic 9.2µM, ELG1 repair inh inconclusive, FLuc counter 2.1µM
C/C=C\C=C/C(=O)Nc1cccc(C2=NOC3(C2)C[C@@H](C(N)=O)N(C(=O)C2(C)CC2)C3)c1 (stereo partly drawn)	ELG1 repair inh inconclusive, FLuc counter 15µM (no result: SMN2 splice enh)
Cc1ccc(/C=C/C(=O)Nc2nnc(SCc3ccc(C#N)cc3)s2)o1	ELG1 repair inh inconclusive
CCc1ccc(C2=CC(c3cccc(C)c3)n3c(nc4ccccc43)N2)cc1 (stereo not drawn)	FLuc counter 1.2µM (no result: NPC1 prom act, ELG1 genotoxic, ELG1 repair inh, SMN2 splice enh, Rab9 promoter act)
CCc1ccc2oc(-c3cccc(NC(=O)c4ccc(N5CCC(C)CC5)c([N+](=O)[O-])c4)c3)nc2c1	none (no result: NPC1 prom act, ELG1 genotoxic, ELG1 repair inh, Rab9 promoter act)
COc1ccccc1NC(=O)COC(=O)c1c[nH]c2ccccc12	none (no result: FLuc counter, SMN2 splice enh)
